Source: PubChem BioAssay
PI5P4K alpha inh – PI5P4K alpha (human) kinase inhibition. P48426. max response, %. 330,000 tested, 1.2% active. PI5P4Kalpha enzyme, ADP-Glo luminescence, 60 min; stronger effect = lower value; active = max response of -50% or lower; inconclusive = between -30% and -50%; inactive = -30% or higher; note: value at the top dose of about 77 µM; % is set by controls: 0 for no effect and ±100 for the full control effect
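Controls without substrate or without enzyme flank wells where PI5P4Kalpha converts substrate using 5 microM ATP (final). Incubation lasts 60 minutes at room temperature; ADP formed is read by ADP-Glo luminescence.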
POLK inh – DNA polymerase kappa (human) inhibition. Q9UBT6. purified Pol kappa, fluorescent DNA synthesis assay, 10 min. Potency, µM (highest dose often 107 µM), for the others: at the top dose activity, negative = inhibition, actives largely listed as inhibitors. 400,000 tested, 0.53% active. AID 588579; note: potency is the fitted concentration of half-maximal effect; % is set by controls: 0 for no effect and ±100 for the full control effect
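Fluorescent qHTS in 1536-well format: enzyme (10 nM) and compound sat 15 min at room temperature before 50 nM substrate (final) was added. Signal taken at 0 and 10 min; no-enzyme buffer wells were negative controls.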
WRN inhibitor – inhibitors of human WRN helicase. Q14191. WRN helicase unwinding, fluorescent forked duplex, kinetic. Potency, µM (highest dose often 114 µM), inactives show at the highest dose activity change, negative = inhibition, actives largely listed as inhibitors. 360,000 tested, 0.46% active. AID 651768; note: potency is the fitted concentration of half-maximal effect; % is set by controls: 0 for no effect and ±100 for the full control effect; nearly all actives have a fitted effect of over 55% in size
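Primary qHTS, 1536-well format. 20 nM WRN + compound, 15 min RT; start with 100 nM forked fluorophore/quencher duplex, 2 mM ATP (final); kinetic read ex 525/em 598 nm.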
Pol iota inh – blocks human DNA polymerase iota activity; Potency, µM (top dose mostly 115 µM), without a hit: at the top dose activity, negative = inhibition, actives largely listed as inhibitors; Q9UNA4; 390,000 tested, 1% active; Pol iota fluorescent replication assay, 10 min; AID 588590; note: potency is the fitted concentration of half-maximal effect
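Pol iota at 10 nM preincubated 15 min with compounds at room temperature; reaction started with fluorescent substrate, 50 nM final. Fluorescence read kinetically at 0 and 10 min; buffer-only wells as negative control.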
POLH inh – inhibitors of human DNA polymerase eta | Q9Y253 | recombinant Pol eta, fluorescent DNA replication assay | Potency, µM (top dose mostly 114 µM), without a hit: top-dose activity change, negative = inhibition, actives largely listed as inhibitors | 390,000 tested, 1.2% active; note: potency is the fitted concentration of half-maximal effect; % is set by controls: 0 for no effect and ±100 for the full control effect
Target sequence (Q9Y253 whole entry, looked up): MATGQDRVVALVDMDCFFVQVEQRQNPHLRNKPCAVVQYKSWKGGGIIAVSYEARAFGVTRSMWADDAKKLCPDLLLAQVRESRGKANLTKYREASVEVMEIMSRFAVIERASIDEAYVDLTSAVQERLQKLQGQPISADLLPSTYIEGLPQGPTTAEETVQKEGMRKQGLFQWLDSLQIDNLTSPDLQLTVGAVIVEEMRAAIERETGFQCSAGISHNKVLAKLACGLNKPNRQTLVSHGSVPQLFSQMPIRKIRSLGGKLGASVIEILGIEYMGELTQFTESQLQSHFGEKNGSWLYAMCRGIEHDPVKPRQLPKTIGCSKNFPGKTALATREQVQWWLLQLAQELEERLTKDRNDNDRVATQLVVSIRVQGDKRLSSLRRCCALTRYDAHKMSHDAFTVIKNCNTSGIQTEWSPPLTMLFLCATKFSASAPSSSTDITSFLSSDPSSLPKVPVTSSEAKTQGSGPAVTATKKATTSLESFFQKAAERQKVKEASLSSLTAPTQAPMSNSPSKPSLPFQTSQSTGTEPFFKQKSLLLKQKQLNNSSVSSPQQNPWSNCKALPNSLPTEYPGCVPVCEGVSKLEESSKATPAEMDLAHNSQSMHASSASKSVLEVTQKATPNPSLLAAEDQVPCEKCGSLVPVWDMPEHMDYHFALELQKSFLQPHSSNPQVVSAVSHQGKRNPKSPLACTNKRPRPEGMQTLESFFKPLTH
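Fluorescent replication assay: 50 nM final substrate added after a 15 min room-temperature compound preincubation with 10 nM enzyme. Signal taken at 0 min and again at 10 min.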
POLB inh – inhibitors of human DNA polymerase beta. Pol beta primer extension/strand displacement, fluorescence kinetic. Potency, µM (doses to about 114 µM), inactives show at the highest dose activity change, negative = inhibition, most hits filed as inhibitors. 340,000 tested, 1.3% active; note: potency is the fitted concentration of half-maximal effect; % is set by controls: 0 for no effect and ±100 for the full control effect
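Curves were derived by four-parameter Hill fits of normalized qHTS data. The kinetic fluorescent primer-extension read was taken at 0 and 10 min after 50 nM substrate, following a 15 min room-temperature preincubation of 10 nM enzyme with compounds.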
An asterisk follows results filed as active; u = inconclusive; x = no result given; [ ] = remark or other dose. Shown are actives, neighbours in structure and some others; about 2.8% of the full set was active somewhere. Unless noted, calls come from the whole dose curve; as a rule, active = well fitted curve in the direction sought with a large enough effect; inconclusive = small, poorly fitted or top-dose-only effect, or another doubt; inactive = no such curve, though single readings can be large; an effect the other way counts as inactive or inconclusive.

SMILES	PI5P4K alpha inh	POLK inh	WRN inhibitor	Pol iota inh	POLH inh	POLB inh
CSc1ccc(/C=C2\C=Cc3cc([N+](=O)[O-])ccc32)cc1	x	-7%	x	-6%	x	x
Cc1ccc(NC(=O)c2ccccc2)cc1	-1	-11%	1%	-1%	-2%	-2%
S=c1nc(-c2cc(Cl)ccc2Cl)[nH][nH]1	-64*	-9%	-22%	u	1%	3%
COc1ccc(-c2nnc(SCC(=O)Nc3ccc(C(C)=O)cc3)nc2-c2ccc(OC)cc2)cc1	x	-7%[60.1 µM]	x	-11%	2%	-9%
CC(C)(C)NC(=O)C[C@H]1C[C@H](C(=O)N2CCOCC2)[C@@]2(CCC3CCCC3)c3[nH]c4cc(-c5ccco5)ccc4c3CCN2C1=O	-21	-14%	3%	u	-19%	x
CC(=O)NN1C(=O)/C(=C\c2ccccc2)SC1=S	-14	4%	4%	u	3%	13%
Cc1ncc(CN2CCCC(C(=O)Nc3ccc(-c4ccco4)cc3)C2)cn1 (stereo unspecified)	-1	u	-30%	32µM*	u	-2%
O=C(N/N=C/c1ccoc1)c1ccc(Br)cc1	-10	-11%	-3%	u	-4%	40µM*
Cc1cc(NC(=O)CSc2nc(-c3cccnc3)ccc2C#N)no1	5	-6%	8%	2%	5%	17%
NS(=O)(=O)c1ccc(NC(=S)NC(=O)/C=C/c2cccs2)cc1	6	-10%	-12%	122%	-22%	5%
N#C/C(=C\c1cccs1)C(=O)c1ccccc1	-7	-12%	u	28µM*	-17%	u
Cn1nc(-c2ccncc2)nc2c(=O)n(C)c(=O)nc1-2	x	-5%	x	-97%	x	x
CCc1c(C2CC2)ncn1Cc1cccc(-c2ccccc2)c1	-13	x	-5%	x	x	x
CCO/C=C1\SC(=S)N(c2ccc(Cl)cc2)C1=O	-5	-15%	u	25µM*	-9%	u
CCn1cc(C(=O)NCC(C)C)c(=O)c2cc(F)c(N3CCN(C)CC3)cc21	13	-1%	-16%	123%	-21%	2%
COc1ccc(S(=O)(=O)N(Cc2ccccc2)c2ccccc2C(=O)Nc2ccccc2C(=O)NCc2ccco2)cc1	13	-20%	-10%	-5%	-19%	89µM*
Cc1c2cnn(-c3ccccc3)c(=O)c2c(C)n1CC(=O)NCc1ccccc1Br	x	-5%	x	20%	x	17%
O=C(COc1ccc(Cl)cc1)OCc1cc(=O)n2nc(-c3cccs3)sc2n1	x	-22%	x	u	u	25µM*
Nc1cccc2c1C(=O)N(C(=O)/C=C/c1cccc(Br)c1)C2=O	u	-8%	-28%	11µM*	u	9%
CC1=Nc2ccc(C)cc2/C1=C/c1c(N)n2oc(C)cc2nc1=O	-3	-14%	-12%	u	-10%	u
Cc1cc2ncn(CC3CC3(Cl)Cl)c2cc1C (stereo unspecified)	0	-2%	-4%	73%	-8%	-17%
COc1ccc(C2CC(=O)N3CN(c4ccccc4F)CSC3=C2C#N)cc1OC (stereo unspecified)	-84*	u	-5%	u	-5%	-1%
COC(=O)C(NC(=O)CC(C)C)(Nc1nc2c(s1)CCCC2)C(F)(F)F (stereo unspecified)	x	-7%	x	6%	-11%	-2%
Oc1c(Br)cc(/C=N/Nc2nncc3ccccc23)cc1Br	-62*	-27%	-29%	21%	u	-7%
Cc1ccc(-c2c(CN3CCN(c4cccc(C)c4C)CC3)csc2C)cc1	x	-6%	x	3%	-24%	14%
SMILES	PI5P4K alpha inh	POLK inh	WRN inhibitor	Pol iota inh	POLH inh	POLB inh
O=Nc1nc2ncccn2c1-c1ccccc1	1	-16%	u	22µM*	-5%	x
CC(=O)Nc1ccc(C(=O)Nc2cccc(S(=O)(=O)N(C)c3ccccc3)c2)cc1	-1	-6%	-2%	-14%	-18%	x
COc1cc(N(C)C)ccc1/C=C1\C=Cc2ccccc21	x	4%	x	51%	x	x
COc1ccc(-c2nc3ccccc3s2)cc1NC(=O)c1cccc(F)c1	x	-4%[60.1 µM]	x	u	-29%	13µM*
Cc1ccc(C)n1-c1sccc1C(=O)O	-83*	0.89µM*	3.2µM*	-99%	-98%	4µM*
C[C@H](c1ccccc1)N1C[C@H](COCc2ccccc2)Oc2cc(N3CC[C@@H](O)C3)ccc2S1(=O)=O	10	x	-9%	x	x	x
Cc1cccc(NC(=O)c2sc3nc(N)c(C#N)cc3c2N)c1	-51*	-20%	-22%	8%	-10%	-9%
O=C(Nc1nnc(SCc2ccc(F)cc2)s1)c1ccc2ncsc2c1	u	1%	-4%[11.6 µM]	3.2µM*	-6%	3%
COc1ccc(/C=N\NC(=O)c2cc3c(ccc4ccccc43)o2)cc1O	-6	-18%	-13%[11.6 µM]	28µM*	50µM*	-20%
O=[N+]([O-])C(=C1Nc2ccccc2N1)C(Cl)=C(Cl)Cl	-26	-13%	-6%[11.6 µM]	50µM*	11%	0%
N#Cc1c(-c2ccccc2)no[n+]1[O-]	x	5%[19.4 µM]	x	1%[58.9 µM]	-10%[57.1 µM]	6%[57.1 µM]
COc1ccc(-n2ncc3c(N4CCC(C(N)=O)CC4)ncnc32)cc1	x	-11%	9%	1%	-23%	u
Cc1cc(-c2nnc(SCC(=O)c3ccc4c(c3)OCCO4)o2)no1	0	-7%	1%	54%	-13%	40µM*
O=C1CCCC(O)=C1N=Nc1ccc(Cl)c(Cl)c1	-19	-4%	0%	-19%	-18%	u
O=C(O)c1ccc2ncsc2c1	u	-14%	u	4µM*	-20%	8%
O=C1NC(=O)C([N+](=O)[O-])=C(O)C1=O	-65*	x	10%	x	-9%	x
Cc1c(Br)cnc2ccccc12	x	-13%	x	6%	x	x
COC(=O)/C(=C\C=C\c1ccccc1)NC(=O)c1ccccc1	-54*	-3%	-26%	21%	-2%	23%
OCCCN=c1cc(-c2ccccc2)oc2ccc(Cl)cc12	7	-8%	-17%	u	-12%	45µM*
COc1cc(/C=C2\C(=O)N(c3ccccc3)N=C2C)ccc1Oc1ccc([N+](=O)[O-])cc1[N+](=O)[O-]	-19	-23%	-34%	2µM*	u	-19%
Cc1cc(C)cc(-c2nnc(SCC(=O)c3ccc4c(c3)OCCO4)o2)c1	x	-7%	-2%	8%	-10%	1%
C/C=C(\C)C(=O)Nc1cccc(C2=NOC3(C2)C[C@@H](C(N)=O)N(C(=O)/C(C)=C/C)C3)c1 (stereo partly specified)	-3	4%	0%	16%	-14%	14%
O=C(c1cc(Br)c(Br)s1)N1CCOCC1	4	-3%	0%	29%	-12%	x
Cc1ccc(Cn2c(SCC(=O)NCc3ccco3)nc3ccsc3c2=O)cc1	x	-24%	-3%	100µM*	6%	-21%
